Screening data from PubChem BioAssay.
Shown are actives, neighbours in structure and some others; about 7.5% of the full set was active somewhere.
Giardia FBPA inh = blocks Giardia fructose-bisphosphate aldolase activity; A8B2U2; purified Giardia FBPA; Potency, µM (doses to about 59.6 µM), for the others: at the highest dose activity, negative = inhibition, usual class: inhibitors; 290,000 tested, 0.71% active; also: potency is read from the fitted curve at half-maximal effect; nearly all actives have a fitted effect of over 55% in size
Target sequence (A8B2U2 whole entry, looked up): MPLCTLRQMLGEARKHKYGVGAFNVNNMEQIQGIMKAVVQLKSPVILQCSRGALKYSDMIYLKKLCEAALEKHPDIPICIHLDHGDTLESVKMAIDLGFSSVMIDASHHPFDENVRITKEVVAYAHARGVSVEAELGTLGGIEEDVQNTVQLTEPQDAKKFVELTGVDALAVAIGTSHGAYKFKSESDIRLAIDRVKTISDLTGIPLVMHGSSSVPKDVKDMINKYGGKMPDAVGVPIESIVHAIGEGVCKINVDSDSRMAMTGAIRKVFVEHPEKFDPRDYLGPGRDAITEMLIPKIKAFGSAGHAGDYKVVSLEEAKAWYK
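Giardia FBPA (40 nM reagent) was preincubated 10 min at RT with compound (up to 57.5 uM final), then substrate plus GAPDH/TPI/NAD/arsenate coupling system with diaphorase/resazurin was added; resorufin fluorescence (525/598 nm) was read after 20 min.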
Vaccinia mCherry = inhibitors of vaccinia virus infection (mCherry reporter signal) | Vaccinia virus mCherry reporter infection, fluorescence | 310,000 tested, 0.63% active | AID 720579 | Potency, µM (doses to about 36.5 µM), without a hit: at the highest dose activity change, negative = inhibition, actives largely listed as inhibitors; calls by dose curve; tested in A549 cells; also: potency is read from the fitted curve at half-maximal effect; nearly all actives have a fitted effect of over 35% in size
HCV inh = blocks hepatitis C virus | Potency, µM (series often up to 41.8 µM), for the others: at the top dose activity change, negative = inhibition, hits mostly inhibitors | 340,000 tested, 3.4% active | Huh7.5.1 HCVcc-Cre infection, luciferase reporter, 44 h; also: potency is read from the fitted curve at half-maximal effect
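Infectious HCV cell culture screen: compound-treated cells (1,000/well, pre-plated 4 h) are infected with HCVcc-Cre at roughly 0.5 moi and grown 44 h. Infection is quantified by luciferase signal after 15 min substrate incubation at room temperature.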
Vaccinia Venus = vaccinia inhibition (Venus reporter) | Vaccinia virus Venus reporter expression, fluorescence | Potency, µM (highest dose often 36.5 µM), inactives show at the top dose activity change, negative = inhibition, hits mostly inhibitors | 330,000 tested, 0.46% active; calls by dose curve; tested in A549 cells; also: potency is read from the fitted curve at half-maximal effect; nearly all actives have a fitted effect of over 30% in size
HCMV antiviral = blocks human cytomegalovirus replication; HFF cells, HCMV-luciferase reporter, 72 h; stronger effect = lower value; activity change, negative = inhibition, % at 57.5 µM; 410,000 tested, 4.5% active; AID 1259415; in the data active = activity change below about -60%; inconclusive = no clear call, values can overlap the other calls; inactive = above about -39%
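After 16 h attachment at 37C, HFF cells received test compound and HCMV-luciferase (1 PFU/cell); reporter luminescence read 72 h later, data normalized against buffer-only and known inhibitor Salinomycin.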
FMDV antiviral = antivirals against foot and mouth disease virus. FMDV antiviral cell-based qHTS. Potency, µM (series often up to 57.9 µM), without a hit: at the highest dose activity change, negative = inhibition, hits mostly inhibitors. 410,000 tested, 1.2% active. AID 1159524; calls by dose curve; tested in HEK293T cells; also: read-out not given here; potency is read from the fitted curve at half-maximal effect; nearly all actives have a fitted effect of over 45% in size
Numbers without * were called inactive; i = inactive; ? = inconclusive; · = no result shown. Unless noted, calls follow the shape of the dose curve; as a rule, active = well fitted curve in the direction sought with a large enough effect; inconclusive = small, poorly fitted or top-dose-only effect, or another doubt; inactive = no such curve, though single readings can be large; an effect the other way counts as inactive or inconclusive. % is scaled to controls: 0 for no effect and ±100 for the full control effect.

SMILES | Giardia FBPA inh | Vaccinia mCherry | HCV inh | Vaccinia Venus | HCMV antiviral | FMDV antiviral
CCc1noc(C)c1C(=O)N(CC)CC(=O)Nc1cc(Cl)ccc1C | · | · | -3% | · | -39 | -5%
C[C@H]1[C@@H](NC(=O)Nc2cc(Cl)cc(Cl)c2)CC[C@@]23CCCN2C(=O)CCC[C@@H]13 | · | · | · | · | 4 | ·
Cc1cccc(N2C(=O)c3cccc4c(N(C)CCO)ccc(c34)C2=O)c1 | ? | -5% | 11µM* | 73% | · | ?
C=CC[C@H](c1ccc(F)cc1)N(CC(C)C)S(=O)(=O)C=C | · | -51% | · | -71% | · | ·
CCN1C(=O)/C(=C\c2nc3ccccc3c(=O)n2-c2ccccc2)c2ccccc21 | 23% | -26% | 6% | -9% | -99* | 14µM*
Cc1cccc(N(Cc2ccccc2)C(=O)CCl)c1 | 7% | -13% | 4µM* | -14% | -116* | 13µM*
Cc1ccc(NC(=O)C(C)SCc2nc3sc4c(c3c(=O)[nH]2)CCCC4)nc1 (stereo not given) | · | · | 7% | · | 23 | 0%
CCNc1nc2c(c(=O)n(C)c(=O)n2C)n1CC(O)COc1ccccc1 (stereo not given) | · | -14% | · | -6% | -7 | 22µM*
O=C(NCC(=O)N1CCN(Cc2ccccc2)CC1)c1ccc(Br)cc1 | · | -10% | ? | -10% | -8 | -21%
Cc1ccc(C(=O)C2CCN(CC(=O)Nc3ccccc3C)CC2)cc1 | · | -2% | ? | -6% | -63* | -25%
CCOC(=O)c1c(N)sc2c1CCN(Cc1ccccc1)C2 | 18µM* | -8% | · | -20% | -23 | ·
O=C(NCC(=O)N1CCN(Cc2ccccc2)CC1)c1ccc(Cl)cc1 | -4% | · | ? | · | -62* | ?
N#CCc1ccc(NC(=O)c2ccc(CN3CCc4ccccc4C3)cc2)cc1 | -14% | · | 2µM* | · | -22 | ?
O=C(N/N=C/c1ccccc1)c1[nH]c2ccc(Br)cc2c1-c1ccccc1 | 1% | ? | ? | -28% | -99* | 10%
Cc1cc(C)c(S(=O)(=O)NCCc2sc3nc(-c4ccc(F)cc4)nn3c2C)c(C)c1 | · | -14% | · | ? | -60* | 30%
O=C(/C=C/c1cccc([N+](=O)[O-])c1)N1CCN(c2ccccn2)CC1 | 6% | · | 5% | · | -8 | -10%
Cc1cc(C)c(C)c(C(=O)COC(=O)CNC(=O)CNC(=O)c2ccco2)c1C | 9% | -24% | 5% | -12% | 3 | 4%
CN(C)c1ccc(C(CNC(=O)c2ccc(C(C)(C)C)cc2)N2CCOCC2)cc1 (stereo not given) | · | -12% | · | -2% | -23 | -8%
CCn1c(SCC(=O)c2cc(C)n(C)c2C)nnc1-c1ccccc1 | -12% | · | -15% | -24% | 48 | 3%
CC(C)C1N(c2ccccc2)C(N)=C(C#N)C1(C#N)C#N (stereo not given) | -8% | -11% | ? | -17% | -66* | ?
O=C(CN1C(=O)S/C(=C/C=C/c2ccccc2)C1=O)Nc1ccc(C(=O)O)cc1 | 17% | -15% | -17% | 3% | -19 | 29%
COc1ccc(-c2nc3cc(C)ccc3cc2CN(C(=O)c2ccc(C)s2)C2CC2)cc1OC | · | -21% | · | -9% | · | -14%
Cc1cc(C)c2nc(NC(=O)c3ccc([N+](=O)[O-])o3)sc2c1 | -13% | 10µM* | -4% | ? | ? | -4%
CN=C1CN=C(c2ccc[nH]2)c2cc(Cl)ccc2N1 | · | -12% | · | -20% | · | ·
Cc1cccc(C(=O)Nc2cccc(C(=O)NC3CCCC3)c2)c1 | · | · | ? | · | -33 | -21%
